“And” between values parts separate entries of the source, which are not always exact repeats. Equal values may be shown once. Records with an inconclusive call do not appear. A call without a number means that no potency is given here. The source made the active and inactive calls. Unless noted, calls come from the whole dose curve; as a rule, active = well fitted cell-killing curve with a large enough effect in the repeat runs; inconclusive = weak or mixed curves; inactive = no such curve, though single readings can be large or run the other way.

Chain of Peroxisome proliferator-activated receptor delta (Homo sapiens) (Q03181 whole entry, looked up): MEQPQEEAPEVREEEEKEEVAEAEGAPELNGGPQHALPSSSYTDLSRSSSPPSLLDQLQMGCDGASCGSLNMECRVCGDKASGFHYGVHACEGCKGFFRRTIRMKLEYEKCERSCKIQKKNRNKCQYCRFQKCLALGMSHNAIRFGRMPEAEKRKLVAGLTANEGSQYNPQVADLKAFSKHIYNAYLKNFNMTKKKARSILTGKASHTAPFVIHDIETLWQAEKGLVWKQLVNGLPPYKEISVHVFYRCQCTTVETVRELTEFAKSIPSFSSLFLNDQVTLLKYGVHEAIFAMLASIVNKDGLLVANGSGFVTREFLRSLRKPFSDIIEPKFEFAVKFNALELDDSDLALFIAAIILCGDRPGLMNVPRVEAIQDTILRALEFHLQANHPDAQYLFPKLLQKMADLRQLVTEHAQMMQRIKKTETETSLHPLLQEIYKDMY

Test system in the first assay: not listed separately
The assay is described as follows: qHTS assay to identify small molecule agonists of the peroxisome proliferator-activated receptor delta (PPARd) signaling pathway - cell viability counter screen (AID 743211). Note: nearly all actives have a fitted effect of over 55% in size. Note: potency is the fitted concentration of half-maximal effect. The settings on record: PPARd-bla HEK293H viability, CellTiter-Glo luminescence, 17 h; series mostly up to 62.6 µM. An outline of the steps: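 Viability was measured as CellTiter-Glo luminescence (30 min, room temperature) in the same wells as the beta-lactamase readout. GeneBLAzer PPARd UAS-bla HEK293H cells received compound after 5 h plating and were incubated 17 h at 37 C.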
For orientation: Quantitative high-throughput screening tests each substance at several concentrations.
For the molecule `O=C(O)c1cc[c]([Hg][Cl])cc1`, the Potency was 49 µM (active).

Turning to `[CH3][Hg][Cl]`, the Potency is 12.3 µM (active).

With `COC12CC[C@@]3(C[C@@H]1C(C)(O)C(C)(C)C)[C@H]1Cc4ccc(O)c5c4[C@@]3(CCN1CC1CC1)[C@H]2O5` (stereo partly specified), the Potency was 48.2 µM (active).

Take `CC(C)CC(C)(c1ccc(O)cc1)c1ccc(O)cc1`: the Potency was 55.1 µM (active) and 34.7 µM (active).

Turning to `O=C(O)COc1nc(Cl)c(Cl)cc1Cl`, the Potency entry is “inactive”.

Turning to `CC1CCC(C(C)C)C(OC(=O)c2ccccc2N)C1` (stereo unspecified), the Potency was 24.2 µM (active).

Take `O=c1ssc(Cl)c1Cl`: the Potency is 49 µM (active).

Consider `CC(C)C1CCC(Cc2ccc(Cl)cc2)C1(O)Cn1cncn1` (stereo unspecified), for which the Potency is 54.4 µM (active).

As to `c1ccc2c(c1)OCC(C1=NCCN1)O2` (stereo unspecified), the Potency is 23.7 µM (active).

`CC[C@H]1C[C@@H]2C[C@H]3c4[nH]c5ccc(OC)cc5c4CCN(C2)[C@@H]13`: the Potency is 60.1 µM (active).

On to `S=C(SSC(=S)N1CCCCC1)N1CCCCC1`, for which the Potency is 0.188 µM (active).

For the molecule `CC(=O)Nc1ccc2c(c1)Cc1ccccc1-2`, the Potency entry is “inactive”.

Consider `Cc1cc(SCc2sc(-c3ccc(C(F)(F)F)c(F)c3)nc2C)ccc1OCC(=O)O`, for which the Potency was 38.9 µM (active).

Turning to `CC(c1ccc(O)cc1)c1ccc(O)cc1`, the Potency result is “inactive”.

In the case of `O=c1c(C2CC(c3ccc(-c4ccc(Br)cc4)cc3)Cc3ccccc32)c(O)sc2ccccc12` (stereo unspecified), the Potency was 29.8 µM (active).

Consider `Oc1ccc2ccc3cccc4ccc1c2c34`, for which the Potency result is “inactive”.

`CCCCCCCCCCCCCCCC[n+]1ccccc1`: the Potency was 23.7 µM (active) [middle of 4 runs].

Turning to `C[C@]12CC[C@H]3[C@@H](CCC4=CC(=O)CC[C@@]43C)[C@@H]1CC[C@@H]2O`, the Potency entry was “inactive”.

Take `O=C(CCl)C(Cl)Cl`: the Potency was 17.5 µM (active).

Take `ClC1=C(Cl)[C@]2(Cl)[C@@H]3[C@@H]4C[C@@H]([C@H]5O[C@@H]45)[C@@H]3[C@@]1(Cl)C2(Cl)Cl`: the Potency was 49 µM (active).

Regarding `Nc1ccc(Sc2ccc(N)cc2)cc1`, the Potency entry is “inactive”.

For `C[C@@H]1O[C@@H](O[C@@H]2C=C3CC[C@@H]4[C@H](CC[C@]5(C)[C@@H](c6ccc(=O)oc6)CC[C@]45O)[C@@]3(C)CC2)[C@H](O)[C@H](O)[C@H]1O`, the Potency was 0.0188 µM (active).

For the molecule `CS(=O)(=O)c1ccc(C(=O)C2C(=O)CCCC2=O)c([N+](=O)[O-])c1`, the Potency result is “inactive”.

On to `Clc1ccc(CSC(Cn2ccnc2)c2ccc(Cl)cc2Cl)cc1` (stereo unspecified), for which the Potency was 33.5 µM (active).

With `COC(=O)N(C(=O)N1CO[C@@]2(C(=O)OC)Cc3cc(Cl)ccc3C2=N1)c1ccc(OC(F)(F)F)cc1`, the Potency result was “inactive”.

With `CC(C)CCCCCCCOP(=O)(Oc1ccccc1)Oc1ccccc1`, the Potency is 27.7 µM (active).

For `Oc1cc(Cl)c(Cl)c(Cl)c1`, the Potency was 46.5 µM (active).

`CC(C)[C@H](C(=O)OC(C#N)c1cccc(Oc2ccccc2)c1)c1ccc(OC(F)F)cc1` (stereo partly specified): the Potency entry was “inactive”.

On to `S=C=Nc1cccc2ccccc12`, for which the Potency was 24.3 µM (active).

A further assay concerns the target Peroxisome proliferator-activated receptor delta (Homo sapiens) (UniProt Q03181). The assay is described as follows: qHTS assay to identify small molecule agonists of the peroxisome proliferator-activated receptor delta (PPARd) signaling pathway (AID 743212; calls by dose curve). The settings on record: HEK293H PPARd-UAS-bla, beta-lactamase FRET ratio, 17 h; series mostly up to 62.6 µM. An outline of the steps:
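Beta-lactamase reporter readout: a ratiometric FRET signal from the LiveBLAzer substrate after 2 h at room temperature. Compound exposure at 37 °C in PPARδ-bla HEK293H cells driven by an upstream activator sequence.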
`CN(C)CCc1c[nH]c2ccc(O)cc12`: the Potency entry is “inactive”.

On to `Fc1ccc(Oc2ccnc3cc(Cl)cc(Cl)c23)cc1`, for which the Potency entry was “inactive”.

With `CC(C)(C)c1cc([N+](=O)[O-])cc(C(C)(C)C)c1O`, the Potency result is “inactive”.

On to `[Cl][Sb]([Cl])[Cl]`, for which the Potency result is “inactive”.

For the molecule `CC(Cc1ccc(C(C)(C)C)cc1)CN1C[C@@H](C)O[C@@H](C)C1` (stereo partly specified), the Potency entry is “inactive”.

Take `CCCCCCCCCCCCCN1CC(C)OC(C)C1` (stereo unspecified): the Potency entry is “inactive”.

As for `CC(=O)OC1(c2ccccc2)CCN(CCc2ccccc2)CC1`, the Potency result was “inactive”.

For the molecule `C[C@]12Cc3nonc3C[C@@H]1CC[C@@H]1[C@@H]2CC[C@@]2(C)[C@H]1CC[C@]2(C)O`, the Potency result is “inactive”.

In the case of `OC(c1ccc(Cl)cc1)(c1ccc(Cl)cc1)C(Cl)(Cl)Cl`, the Potency result is “inactive”.

Test system in the next assay: not listed separately
The assay is described as follows: qHTS assay to identify small molecule antagonists of the peroxisome proliferator-activated receptor delta (PPARd) signaling pathway - cell viability counter screen (AID 743213). Note: nearly all actives have a fitted effect of over 50% in size. Note: potency is the fitted concentration of half-maximal effect. The settings on record: PPARd-bla HEK293H viability, CellTiter-Glo luminescence, 17 h; series mostly up to 62 µM. Summed up: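 Luminescence from CellTiter-Glo, added after the bla read and incubated 30 min at room temperature, gives viability of HEK293H PPARd-bla cells exposed to compounds for 17 h at 37 C with 300 nM L165041.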
Consider `CN(C)CCc1c[nH]c2ccc(O)cc12`, for which the Potency entry is “inactive”.

Take `Fc1ccc(Oc2ccnc3cc(Cl)cc(Cl)c23)cc1`: the Potency result is “inactive”.

`CC(C)(C)c1cc([N+](=O)[O-])cc(C(C)(C)C)c1O`: the Potency entry was “inactive”.

`[Cl][Sb]([Cl])[Cl]`: the Potency entry is “inactive”.

Consider `CC(Cc1ccc(C(C)(C)C)cc1)CN1C[C@@H](C)O[C@@H](C)C1` (stereo partly specified), for which the Potency result is “inactive”.

Consider `S=C(SSC(=S)N1CCCCC1)N1CCCCC1`, for which the Potency was 168 nM (active).

As to `Cc1cc(SCc2sc(-c3ccc(C(F)(F)F)c(F)c3)nc2C)ccc1OCC(=O)O`, the Potency was 12300 nM (active).

Regarding `CC(c1ccc(O)cc1)c1ccc(O)cc1`, the Potency result is “inactive”.

As to `CCCCCCCCCCCCCN1CC(C)OC(C)C1` (stereo unspecified), the Potency result is “inactive”.

For `O=c1c(C2CC(c3ccc(-c4ccc(Br)cc4)cc3)Cc3ccccc32)c(O)sc2ccccc12` (stereo unspecified), the Potency result is “inactive”.

`CCCCCCCCCCCCCCCC[n+]1ccccc1`: the Potency was 25.7 µM (active) and 21.9 µM (active) and 24.2 µM (active).

With `C[C@]12CC[C@H]3[C@@H](CCC4=CC(=O)CC[C@@]43C)[C@@H]1CC[C@@H]2O`, the Potency entry is “inactive”.

Turning to `CC(=O)OC1(c2ccccc2)CCN(CCc2ccccc2)CC1`, the Potency entry was “inactive”.

As for `C[C@]12Cc3nonc3C[C@@H]1CC[C@@H]1[C@@H]2CC[C@@]2(C)[C@H]1CC[C@]2(C)O`, the Potency entry was “inactive”.

`C[C@@H]1O[C@@H](O[C@@H]2C=C3CC[C@@H]4[C@H](CC[C@]5(C)[C@@H](c6ccc(=O)oc6)CC[C@]45O)[C@@]3(C)CC2)[C@H](O)[C@H](O)[C@H]1O`: the Potency is 11.9 nM (active).

Consider `OC(c1ccc(Cl)cc1)(c1ccc(Cl)cc1)C(Cl)(Cl)Cl`, for which the Potency entry was “inactive”.

`Clc1ccc(CSC(Cn2ccnc2)c2ccc(Cl)cc2Cl)cc1` (stereo unspecified): the Potency was 33500 nM (active).

Regarding `CC(C)[C@H](C(=O)OC(C#N)c1cccc(Oc2ccccc2)c1)c1ccc(OC(F)F)cc1` (stereo partly specified), the Potency entry is “inactive”.

The values above are taken from PubChem BioAssay (Tox21).
